Most compounds without a hit are left out; they make up all but 3% or so of the library.
HEK293 viab: cell viability loss counter-screen; HEK-293-SNCA-luc viability, GF-AFC fluorescence, 24 h; Potency, µM (top dose mostly 57.1 µM), inactives show top-dose activity change, negative = cytotoxicity, hits mostly cytotoxic; 0.12% of 150,000 active;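 also: potency is read from the fitted curve at half-maximal effect; 0% = DMSO-treated cells and -100% = medium-only wells without cells; nearly all actives have a fitted effect of over 30% in size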
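HEK-293-SNCA-luc cells (1500/well) plated 24 h, then exposed 24 h to a dilution series; GF-AFC added 30 min at 37C, fluorescence 405/540 nm; normalised to medium-only and DMSO wells, Hill fit.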
SNCA expr inh: reduces expression of the alpha-synuclein gene. HEK-293 SNCA-luciferase knock-in, luminescence, 24 h. Potency, µM (doses to about 57.2 µM), for inactives: top-dose activity change, negative = inhibition, actives largely listed as inhibitors. 0.17% of 140,000 active;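 also: potency is read from the fitted curve at half-maximal effect; plate controls were DMSO cells for no effect and cell-free wells for full effect; nearly all actives have a fitted effect of over 45% in size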
KDM5B inhibitor: inhibitors of human KDM5B histone demethylase. AID 1347165. KDM5B demethylase, FDH-coupled NADH fluorescence (FDH is formaldehyde dehydrogenase). 2.6% of 220,000 active. Potency, µM (highest dose often 57.7 µM), hits mostly inhibitors; also: potency is read from the fitted curve at half-maximal effect; 0% is about no effect; nearly all actives have a fitted effect of over 70% in size
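KDM5BΔAP (200 nM final) in 50 mM HEPES pH 7.5, 0.01% Tween-20 was preincubated 10 min at RT with compound over a concentration range. Substrate mix (H3K4me3 12.5 µM, α-KG 25 µM, Fe²⁺, ascorbate, NAD⁺, FDH) was added, and NADH fluorescence change over 30 min gave dose-response curves.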
IP6K1 inh: blocks human inositol hexakisphosphate kinase 1 | Q92551 | IP6K1 kinase, ADP-Glo luminescence, 2 h; hits give low values | activity change, % (series mostly up to about 58 µM) | 0.81% of 140,000 active; in the data active = activity change below about -25%; also: % is scaled to controls: 0 for no effect and ±100 for the full control effect
Target sequence (Q92551 whole entry, looked up): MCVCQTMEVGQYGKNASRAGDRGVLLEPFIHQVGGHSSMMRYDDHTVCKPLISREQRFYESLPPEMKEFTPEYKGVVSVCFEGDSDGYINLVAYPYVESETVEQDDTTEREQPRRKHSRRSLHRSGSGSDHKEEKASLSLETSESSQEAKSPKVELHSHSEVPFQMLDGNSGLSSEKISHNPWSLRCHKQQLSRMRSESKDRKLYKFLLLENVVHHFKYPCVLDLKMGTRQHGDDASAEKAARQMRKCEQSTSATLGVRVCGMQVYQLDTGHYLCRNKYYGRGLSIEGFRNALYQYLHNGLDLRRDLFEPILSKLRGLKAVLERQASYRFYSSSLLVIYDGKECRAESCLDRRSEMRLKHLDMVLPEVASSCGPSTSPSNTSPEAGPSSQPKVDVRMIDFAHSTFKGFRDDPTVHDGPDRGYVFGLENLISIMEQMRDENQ
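ADP-Glo luminescence measures ADP made by human IP6K1 during a 2 h RT reaction with ATP/IP6 (mix at 1.3 mM/130 uM); top library doses 57.5 and 19.1 uM final.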
* hit, by the source's call; i = inactive; ? = inconclusive; . = no result given; [ ] = another dose, or the depositor's remark. Unless noted, calls follow the shape of the dose curve; as a rule, active = well fitted curve in the direction sought with a large enough effect; inconclusive = small, poorly fitted or top-dose-only effect, or another doubt; inactive = no such curve, though single readings can be large; an effect the other way counts as inactive or inconclusive.

SMILES	HEK293 viab	SNCA expr inh	KDM5B inhibitor	IP6K1 inh
COc1nccnc1NC1CCN(C(=O)NC2CCCC2)CC1	-1%	-2%	28µM*	-7
COc1cccc2ccn(CC(=O)NCc3ccccc3)c12	.	.	i	.
Cc1cc(C)c2oc(-c3cc(NC(=O)c4ccco4)cc(C)c3O)nc2c1	.	.	i	.
Cc1ccc(-n2nc(C)c([C@@H]3C=C[C@@H](NC(=O)c4cccs4)C3)c2C)cc1Cl	?	11%[87.6 µM]	?	-2
Cn1cnnc1SCC(=O)Nc1ccc(F)cc1	.	.	i	.
CC(=O)Nc1cccc(-c2nccc3c(=O)cc(N4CCOCC4)oc23)c1	-7%[87.6 µM]	9%[87.6 µM]	35µM*	5
CN(CCCN)C1CCCCC1	.	.	i	.
Cc1ccc(C(=O)Nc2cccc(-c3ccc(N4CCN(C)CC4)nn3)c2)cc1C	-10%	14%	i	16
CN1Cc2ncnc(NCC3CC3)c2CN(c2ccc(Cl)cc2)C1=O	-2%	-8%	i	-8
CCc1nc(C)c(C(=O)O)s1	.	.	i	.
O=C1[C@H]2CN(Cc3ccc(F)c(Cl)c3)C[C@H]2C(=O)N1CCc1ccccc1	-18%	-13%	13µM*	-24
COCCN1CCC2(C1)CN(C)c1ccc(C(=O)Nc3ccc(OC)cc3)cc12 (stereo not given)	-13%[87.6 µM]	103%[87.6 µM]	?	15
Nc1cccc(C(=O)NCC2CCN(Cc3cc(F)cc(F)c3)C2)c1 (stereo not given)	0%	9%	28µM*	4
CC(=O)N1CCCC(CNc2nccc(-c3c(C)nn(C)c3C)n2)C1 (stereo not given)	4%	8%	28µM*	-9
CCc1cccc2c(C(CC(=O)N3CCC(C)CC3)c3cccc(C)c3)c[nH]c12 (stereo not given)	-28%	-23%	?	-14
COc1cc(Nc2c(C#N)cnc3ccccc23)cc(OC)c1OC	.	.	i	.
CC(C(=O)N1CCc2onc(-c3cccc4ccccc34)c2C1)n1ccnc1 (stereo not given)	2%	-9%	?	9
COCCCNC(=O)Cc1csc2nc(C)c(-c3cc(C)n(-c4ccccc4F)n3)c(=O)n12	7%	19%	28µM*	6
COCc1ccc2c(c1)c(OC(C)(C)C(=O)NCCCn1ccnc1)nn2Cc1cccc(OC)c1	2%	12%	22µM*	16
Cc1ccc2c(C(=O)Nc3ccc(Cl)nc3)cnn2c1	-5%[87.6 µM]	172%[87.6 µM]	40µM*	0
COc1cccc(-c2ccnc3nc(CC(C)C)nn23)c1	1%	9%	25µM*	-3
COc1ccc(CCc2nc3nccc(-c4ccc(OC)c(OC)c4)n3n2)cc1	2%	16%	28µM*	4
Cc1noc(-c2cccs2)c1C(=O)NCCC(c1ccccc1)c1ccccc1	-2%	-21%	35µM*	-20
CCOC(=O)c1cc(S(=O)(=O)Nc2ccc3c(c2)OCCO3)[nH]n1	.	.	i	.
O=C(NC1COC1)c1ccc2c(c1)C1(CCN(CC3CC3)C1)CN2Cc1ccccc1 (stereo not given)	-2%[87.6 µM]	1%[87.6 µM]	35µM*	1
SMILES	HEK293 viab	SNCA expr inh	KDM5B inhibitor	IP6K1 inh
CC(C)c1noc(-c2ccn3c(CNC(=O)c4cccc(N(C)C)c4)nnc3c2)n1	-7%	93%	28µM*	-2
CNc1c(NC(=O)Nc2ccc(F)cc2)c(=O)oc2ccccc12	.	.	i	.
O=C(NC1CC1)c1ccc2ccnn2c1	12%[87.6 µM]	59%[87.6 µM]	32µM*	1
COc1ccccc1-c1ccc(CN2CCCC(c3nc4ccc(F)cc4c(=O)[nH]3)C2)cc1 (stereo not given)	2%	-16%	?	7
Cc1nn(-c2ccccc2)c2c1C(C)N(CC1CN(C(=O)NC3CCCC3)C1)C2=O (stereo not given)	.	.	.	16
Cc1ccc(CNC(=O)Cn2ccn3nc4c(c3c2=O)CCCCC4)cc1	7%	-16%	5.6µM*	31
COc1ccc(CNC(=O)c2nc3nc(-c4ccccc4)c(Cl)cc3n2C)cc1OC	-21%[87.6 µM]	?	35µM*	6
Cc1noc(-c2cccs2)c1C(=O)NC(C)CCc1ccccc1 (stereo not given)	-2%	-15%	28µM*	1
CN(C)C[C@@H]1CN(c2ncccn2)C[C@H]1NC(=O)c1ccc(Cl)s1	-2%	-13%	28µM*	1
O=C(CCNS(=O)(=O)c1ccccc1)N1CCCCCC1	.	.	i	.
COc1ccc(CCNC(=O)c2nc3cccnc3n(C3CCCCC3)c2=O)cc1	-13%[12.5 µM]	-5%	.	5
CC(=O)Oc1c(-c2ccc(NC(=O)CC(C)C)cc2)c(-c2ccc(F)cc2)nn1-c1ccc(F)cc1	11%	-25%	28µM*	14
CCc1noc(-c2cccn3c(CNC(=O)Cc4ccccc4OC)nnc23)n1	1%	3%	?	13
O=C(NC1CC(c2nnc(CO)n2C2CC2)C1)c1nc2ccccc2[nH]1 (stereo not given)	11%	-21%	32µM*	24
COc1cc(NC(=O)c2cc3c(N4CCSCC4)nc(C)cn3n2)c(OC)cc1Cl	4%	-17%	?	5
Cc1cc(C)cc(-c2[nH]nc3ncc(-c4ccsc4)nc23)c1	?	16%[87.6 µM]	28µM*	31
COc1ccccc1Nc1ncc2c(n1)CN(C(=O)c1ccccc1)CCN2	1%[87.6 µM]	?	i	-10
CN(Cc1cccnc1)C(=O)c1n[nH]c2c1CN(Cc1cccnc1)CC2	2%	?	25µM*	10
COc1ccc(CCc2nc3nccc(-c4ccco4)n3n2)cc1OC	3%	10%	i	0
N#CC1(c2ccc(NC(=O)c3ccc(Cl)cc3)cc2)CCCC1	.	.	i	.
CN1CCN(C)c2cc(-c3ccc(N4CCOCC4)cc3)ncc2C1	-13%[87.6 µM]	28%[87.6 µM]	40µM*	42
Cn1ncc(N2CCC(CNC(=O)c3cccc4ccnn34)C2)cc1=O (stereo not given)	7%	-4%	28µM*	-3
COc1ccc(-c2ccc3c(c2)C(=O)N2CC[C@H](NC(=O)C4CCCC4)[C@H]2C(=O)N3)c(OC)c1	-1%	-16%	32µM*	5
Cc1ncc2n1C(=O)N(C1CCN(Cc3ccncc3)CC1)C2	?	15%[87.6 µM]	40µM*	7
Cc1ccc2nc(C3CCCN(Cc4ccc(-c5cncnc5)cc4)C3)[nH]c(=O)c2c1 (stereo not given)	3%	3%	?	-5
SMILES	HEK293 viab	SNCA expr inh	KDM5B inhibitor	IP6K1 inh
CN1C(=O)COc2ccc(C(=O)N3CC(C)(C)[C@@](C)(O)C3)cc21	0%	-11%	32µM*	0
COCCN1CC(C(=O)N2CCC(O)(c3ccc(F)cc3)CC2)CCC1=O (stereo not given)	-13%	6%	i	-5
COc1ccccc1-c1cccc(CN2CCCC(C(=O)NCCCc3ccccc3)C2)c1 (stereo not given)	?	?	.	-1
CC1(COc2ccccc2)COc2ccc(C(=O)NCc3ccncc3)cc2N1 (stereo not given)	-14%[87.6 µM]	-17%[87.6 µM]	?	13
O=C1C(Oc2ccc(F)cc2)C2(CCCCC2)N1Cc1ccc(F)cc1 (stereo not given)	?	-23%	.	-7
COc1ccc(N2CC3CCC(C2)N3Cc2cccc(-c3ccc(F)cc3F)c2)cc1	9%	97%	79µM*	6
Cc1cn2nc(C(=O)NCc3cccc(C(F)(F)F)c3)cc2c(N2CCSCC2)n1	1%	3%	28µM*	6
